Binding signal data for 1 sequence are collected here from paper PMC7862700, “An all-to-all approach to the identification of sequence-specific readers for epigenetic DNA modifications on cytosine”.

Assay in all cases: DAPPL (digital affinity profiling via proximity ligation, sequencing); 10 mM Tris-HCl pH 7.5, 50 mM NaCl, 1 mM DTT, 4% glycerol, room temperature, 30 min; GST-TFs on glutathione beads, 16-mer random dsDNA library, 0.1% formaldehyde crosslink after washing; high values mean tight binding
For one assay, the target named is T1, FEV (Homo sapiens, UniProt Q99581 1-238).
T1 sequence: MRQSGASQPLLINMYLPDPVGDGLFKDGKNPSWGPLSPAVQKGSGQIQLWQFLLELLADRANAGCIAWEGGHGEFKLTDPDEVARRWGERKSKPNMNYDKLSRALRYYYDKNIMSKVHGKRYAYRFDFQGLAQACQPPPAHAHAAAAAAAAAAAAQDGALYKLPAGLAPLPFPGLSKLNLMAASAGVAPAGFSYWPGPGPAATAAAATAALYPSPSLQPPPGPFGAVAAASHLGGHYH
The settings on record: protein: recombinant; tags: N-terminal GST; dsDNA, one strand shown. In a few lines:
(§1)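 Human transcription factors were made in yeast as GST fusions, captured on glutathione beads and barcoded with DNA. With a tag-only sample included, the pool was incubated with 200 nmole of a random double-stranded 16-mer DNA library in Tris/NaCl/DTT/glycerol buffer at room temperature for 30 min, then crosslinked with 0.1% formaldehyde after washing, ligated by proximity, amplified and sequenced. For binding signal, each hexamer's read frequency for a factor is divided by its frequency for the tag-only sample.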

Another assay concerns the target ETV5 (Homo sapiens, UniProt P41161 1-510). The settings on record: protein: recombinant; tags: N-terminal GST; dsDNA, one strand shown. The method, boiled down:
as §1

The next assay addresses HSF1 (Homo sapiens, UniProt Q00613 1-529). The settings on record: protein: recombinant; tags: N-terminal GST; chain copies: 3; dsDNA, one strand shown. In a few lines: as §1
For a further assay, the target named is T2, SPIC (Homo sapiens, UniProt Q8N5J4 1-248).
T2 sequence: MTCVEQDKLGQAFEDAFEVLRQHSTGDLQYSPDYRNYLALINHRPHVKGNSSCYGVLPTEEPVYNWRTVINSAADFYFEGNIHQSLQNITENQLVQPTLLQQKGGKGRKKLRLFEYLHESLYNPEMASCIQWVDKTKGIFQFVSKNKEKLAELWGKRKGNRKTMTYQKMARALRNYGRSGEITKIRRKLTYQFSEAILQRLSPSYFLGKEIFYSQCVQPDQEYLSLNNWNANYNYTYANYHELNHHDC
The settings on record: protein: recombinant; tags: N-terminal GST; dsDNA, one strand shown. In a few lines:
as §1

The next assay deals with ELF4 (Homo sapiens, UniProt Q99607 1-663). The settings on record: protein: recombinant; tags: N-terminal GST; dsDNA, one strand shown. In a few lines: as §1
The next assay addresses T3, ELK4 (Homo sapiens, UniProt P28324-2 1-405).
T3 sequence: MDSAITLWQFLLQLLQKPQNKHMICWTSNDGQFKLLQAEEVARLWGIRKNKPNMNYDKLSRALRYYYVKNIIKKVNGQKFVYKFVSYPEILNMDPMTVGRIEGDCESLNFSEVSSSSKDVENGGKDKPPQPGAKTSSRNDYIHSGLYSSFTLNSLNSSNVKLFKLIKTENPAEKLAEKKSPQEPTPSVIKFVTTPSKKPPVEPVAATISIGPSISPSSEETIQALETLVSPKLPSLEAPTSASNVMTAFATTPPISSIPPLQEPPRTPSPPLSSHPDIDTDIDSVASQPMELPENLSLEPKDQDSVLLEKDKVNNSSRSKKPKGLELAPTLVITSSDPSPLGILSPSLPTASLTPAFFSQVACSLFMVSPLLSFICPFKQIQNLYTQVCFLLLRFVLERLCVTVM
The note with it: protein: recombinant; tags: N-terminal GST; dsDNA, one strand shown. The method, boiled down:
as §1

Another assay concerns the target T4, ETV2 (Homo sapiens, UniProt O00321 1-342).
T4 sequence: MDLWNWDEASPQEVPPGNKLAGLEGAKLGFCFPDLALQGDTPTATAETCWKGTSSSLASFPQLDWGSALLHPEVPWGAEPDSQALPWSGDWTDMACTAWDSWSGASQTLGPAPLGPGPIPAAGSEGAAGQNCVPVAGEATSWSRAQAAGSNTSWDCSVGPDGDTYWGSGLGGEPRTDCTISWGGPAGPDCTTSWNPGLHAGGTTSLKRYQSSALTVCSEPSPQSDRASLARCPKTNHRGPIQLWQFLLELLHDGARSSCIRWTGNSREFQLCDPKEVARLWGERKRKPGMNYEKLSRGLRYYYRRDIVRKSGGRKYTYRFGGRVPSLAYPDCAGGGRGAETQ
The note with it: protein: recombinant; tags: N-terminal GST; dsDNA, one strand shown. In a few lines: as §1

The next assay deals with T5, ELF3 (Homo sapiens, UniProt P78545 1-371).
T5 sequence: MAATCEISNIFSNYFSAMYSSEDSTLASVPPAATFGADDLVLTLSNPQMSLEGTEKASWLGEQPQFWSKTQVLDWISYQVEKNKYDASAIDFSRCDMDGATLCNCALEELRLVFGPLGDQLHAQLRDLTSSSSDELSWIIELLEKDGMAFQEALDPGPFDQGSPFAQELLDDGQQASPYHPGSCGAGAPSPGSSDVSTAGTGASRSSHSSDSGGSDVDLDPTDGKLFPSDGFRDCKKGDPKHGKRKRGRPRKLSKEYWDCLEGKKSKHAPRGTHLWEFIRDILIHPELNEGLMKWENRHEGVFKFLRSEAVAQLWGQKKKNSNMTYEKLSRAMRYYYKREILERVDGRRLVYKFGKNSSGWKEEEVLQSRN
The note with it: protein: recombinant; tags: N-terminal GST; dsDNA, one strand shown. The method, boiled down: as §1

A further assay deals with CRX (Homo sapiens, UniProt O43186 1-299). The note with it: protein: recombinant; tags: N-terminal GST; dsDNA, one strand shown. The method, boiled down: as §1
A further assay deals with ETV1 (Homo sapiens, UniProt P50549 1-477). The settings on record: protein: recombinant; tags: N-terminal GST; dsDNA, one strand shown. In a few lines: as §1
Another assay has as its target T6, ERF (Homo sapiens, UniProt P50548 1-548).
T6 sequence: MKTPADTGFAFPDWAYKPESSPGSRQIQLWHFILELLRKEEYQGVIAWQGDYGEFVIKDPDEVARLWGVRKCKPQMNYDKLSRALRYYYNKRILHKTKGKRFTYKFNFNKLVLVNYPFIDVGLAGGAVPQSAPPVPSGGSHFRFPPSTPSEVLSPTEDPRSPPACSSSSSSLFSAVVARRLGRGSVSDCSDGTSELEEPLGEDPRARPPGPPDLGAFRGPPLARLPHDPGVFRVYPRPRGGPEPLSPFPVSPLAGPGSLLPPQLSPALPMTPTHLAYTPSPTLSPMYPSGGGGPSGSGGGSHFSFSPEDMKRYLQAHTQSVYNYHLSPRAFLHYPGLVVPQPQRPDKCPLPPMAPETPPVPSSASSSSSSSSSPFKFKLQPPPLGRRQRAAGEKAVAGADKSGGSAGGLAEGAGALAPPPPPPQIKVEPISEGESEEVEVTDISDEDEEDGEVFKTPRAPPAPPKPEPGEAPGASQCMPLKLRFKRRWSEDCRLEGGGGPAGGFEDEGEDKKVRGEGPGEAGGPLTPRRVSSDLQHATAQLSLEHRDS
The note with it: protein: recombinant; tags: N-terminal GST; dsDNA, one strand shown. The method, boiled down: as §1

In a further assay the target is T7, ETV3L (Homo sapiens, UniProt Q6ZN32 1-361).
T7 sequence: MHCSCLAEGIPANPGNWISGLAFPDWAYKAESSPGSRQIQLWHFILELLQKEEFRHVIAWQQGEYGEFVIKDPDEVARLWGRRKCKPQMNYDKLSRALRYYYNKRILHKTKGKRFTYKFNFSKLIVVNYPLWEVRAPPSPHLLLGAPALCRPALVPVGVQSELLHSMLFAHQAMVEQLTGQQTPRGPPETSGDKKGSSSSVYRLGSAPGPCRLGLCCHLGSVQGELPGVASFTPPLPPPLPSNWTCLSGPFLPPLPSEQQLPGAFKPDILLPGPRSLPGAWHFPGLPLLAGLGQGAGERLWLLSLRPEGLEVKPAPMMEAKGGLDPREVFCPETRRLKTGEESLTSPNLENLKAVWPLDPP
The settings on record: protein: recombinant; tags: N-terminal GST; dsDNA, one strand shown. In a few lines:
as §1

The next assay concerns the target T8, ETS2 (Homo sapiens, UniProt P15036 1-469).
T8 sequence: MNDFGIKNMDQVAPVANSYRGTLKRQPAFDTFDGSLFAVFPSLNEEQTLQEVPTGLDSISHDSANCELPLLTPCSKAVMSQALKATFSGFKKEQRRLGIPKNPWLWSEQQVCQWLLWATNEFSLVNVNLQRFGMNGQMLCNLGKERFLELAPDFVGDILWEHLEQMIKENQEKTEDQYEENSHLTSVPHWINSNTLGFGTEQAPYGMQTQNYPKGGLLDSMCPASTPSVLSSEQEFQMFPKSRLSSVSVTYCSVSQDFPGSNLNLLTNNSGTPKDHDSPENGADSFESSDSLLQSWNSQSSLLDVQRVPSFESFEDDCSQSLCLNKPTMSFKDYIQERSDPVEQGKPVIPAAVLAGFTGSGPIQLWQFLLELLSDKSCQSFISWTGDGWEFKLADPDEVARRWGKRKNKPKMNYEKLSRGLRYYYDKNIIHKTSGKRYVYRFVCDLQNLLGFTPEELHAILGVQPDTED
The note with it: protein: recombinant; tags: N-terminal GST; dsDNA, one strand shown. The method, boiled down:
as §1

The target in the next assay is T9, SPDEF (Homo sapiens, UniProt O95238 1-335).
T9 sequence: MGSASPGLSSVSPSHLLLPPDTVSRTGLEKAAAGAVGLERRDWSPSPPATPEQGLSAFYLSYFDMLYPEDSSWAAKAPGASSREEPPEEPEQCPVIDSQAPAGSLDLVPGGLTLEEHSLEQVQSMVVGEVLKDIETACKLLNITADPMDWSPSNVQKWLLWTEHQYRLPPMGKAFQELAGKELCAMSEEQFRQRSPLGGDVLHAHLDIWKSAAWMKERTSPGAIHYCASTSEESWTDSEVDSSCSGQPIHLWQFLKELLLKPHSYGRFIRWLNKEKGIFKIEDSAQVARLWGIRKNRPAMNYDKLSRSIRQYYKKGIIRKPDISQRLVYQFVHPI
The note with it: protein: recombinant; tags: N-terminal GST; dsDNA, one strand shown. In a few lines: as §1

The next assay concerns the target T10, ETV7 (Homo sapiens, UniProt Q9Y603 1-341).
T10 sequence: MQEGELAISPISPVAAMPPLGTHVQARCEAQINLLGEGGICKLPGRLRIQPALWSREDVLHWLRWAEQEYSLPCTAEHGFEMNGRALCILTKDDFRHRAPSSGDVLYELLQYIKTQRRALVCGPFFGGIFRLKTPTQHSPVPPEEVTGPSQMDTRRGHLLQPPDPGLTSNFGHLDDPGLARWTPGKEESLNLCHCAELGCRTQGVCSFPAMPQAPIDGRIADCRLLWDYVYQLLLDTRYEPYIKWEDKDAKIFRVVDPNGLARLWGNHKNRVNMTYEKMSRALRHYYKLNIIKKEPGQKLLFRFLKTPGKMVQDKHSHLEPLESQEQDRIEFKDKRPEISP
The note with it: protein: recombinant; tags: N-terminal GST; dsDNA, one strand shown. In a few lines:
as §1

The next assay has as its target T11, ELF5 (Homo sapiens, UniProt Q9UKW6-2 1-255).
T11 sequence: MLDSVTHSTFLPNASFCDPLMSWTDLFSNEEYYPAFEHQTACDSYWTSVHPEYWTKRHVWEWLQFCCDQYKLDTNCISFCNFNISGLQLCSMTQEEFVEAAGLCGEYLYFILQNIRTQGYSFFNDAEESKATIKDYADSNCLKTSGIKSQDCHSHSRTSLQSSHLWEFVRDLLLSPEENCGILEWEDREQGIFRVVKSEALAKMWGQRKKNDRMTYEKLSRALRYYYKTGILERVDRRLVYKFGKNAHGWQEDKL
The settings on record: protein: recombinant; tags: N-terminal GST; dsDNA, one strand shown. The method, boiled down: as §1

In another assay the target is T12, ETV3 (Homo sapiens, UniProt P41162-2 1-143).
T12 sequence: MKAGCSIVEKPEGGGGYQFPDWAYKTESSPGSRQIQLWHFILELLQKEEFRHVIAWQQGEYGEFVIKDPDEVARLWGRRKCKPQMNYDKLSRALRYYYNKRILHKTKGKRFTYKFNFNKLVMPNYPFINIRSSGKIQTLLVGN
The settings on record: protein: recombinant; tags: N-terminal GST; dsDNA, one strand shown. In a few lines:
as §1

The next assay has as its target ETV6 (Homo sapiens, UniProt P41212 1-452). The settings on record: protein: recombinant; tags: N-terminal GST; dsDNA, one strand shown. The method, boiled down:
as §1

Sequence of CRX (O43186 whole entry): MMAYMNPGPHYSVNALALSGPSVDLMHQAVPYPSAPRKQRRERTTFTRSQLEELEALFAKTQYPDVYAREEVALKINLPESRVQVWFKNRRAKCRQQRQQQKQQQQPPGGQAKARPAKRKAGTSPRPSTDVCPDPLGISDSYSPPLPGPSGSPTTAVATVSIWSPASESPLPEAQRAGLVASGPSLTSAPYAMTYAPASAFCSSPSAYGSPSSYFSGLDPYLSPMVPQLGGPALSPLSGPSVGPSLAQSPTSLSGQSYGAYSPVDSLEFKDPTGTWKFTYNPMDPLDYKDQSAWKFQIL
Sequence of HSF1 (Q00613 whole entry): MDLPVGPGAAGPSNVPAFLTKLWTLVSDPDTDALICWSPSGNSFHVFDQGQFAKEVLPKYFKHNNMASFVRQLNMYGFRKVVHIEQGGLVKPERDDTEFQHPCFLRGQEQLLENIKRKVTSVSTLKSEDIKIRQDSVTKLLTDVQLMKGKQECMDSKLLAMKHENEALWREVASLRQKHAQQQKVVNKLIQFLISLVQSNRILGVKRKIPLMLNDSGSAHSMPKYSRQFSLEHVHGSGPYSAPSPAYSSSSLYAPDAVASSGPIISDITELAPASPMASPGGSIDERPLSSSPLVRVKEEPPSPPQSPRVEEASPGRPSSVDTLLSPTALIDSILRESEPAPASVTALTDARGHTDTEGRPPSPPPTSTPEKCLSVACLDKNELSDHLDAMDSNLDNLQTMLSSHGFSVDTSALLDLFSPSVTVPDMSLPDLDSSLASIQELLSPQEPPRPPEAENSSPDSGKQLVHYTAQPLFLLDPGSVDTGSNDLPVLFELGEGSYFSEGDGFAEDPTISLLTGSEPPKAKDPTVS
Sequence of ETV5 (P41161 whole entry): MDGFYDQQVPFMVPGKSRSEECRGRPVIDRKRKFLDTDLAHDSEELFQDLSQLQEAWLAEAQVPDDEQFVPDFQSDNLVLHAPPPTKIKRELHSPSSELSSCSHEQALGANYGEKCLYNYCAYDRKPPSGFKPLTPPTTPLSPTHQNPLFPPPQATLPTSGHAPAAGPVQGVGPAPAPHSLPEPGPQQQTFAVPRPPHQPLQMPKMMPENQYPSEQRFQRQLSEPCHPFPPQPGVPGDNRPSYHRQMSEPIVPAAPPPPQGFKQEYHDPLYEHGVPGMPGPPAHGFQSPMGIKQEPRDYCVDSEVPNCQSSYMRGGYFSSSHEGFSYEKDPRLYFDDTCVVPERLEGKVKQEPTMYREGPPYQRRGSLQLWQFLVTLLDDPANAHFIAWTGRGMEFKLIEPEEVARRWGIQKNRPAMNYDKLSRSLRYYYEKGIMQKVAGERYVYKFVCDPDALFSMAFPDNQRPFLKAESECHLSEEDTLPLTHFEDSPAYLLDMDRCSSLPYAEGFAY
Sequence of ELF4 (Q99607 whole entry): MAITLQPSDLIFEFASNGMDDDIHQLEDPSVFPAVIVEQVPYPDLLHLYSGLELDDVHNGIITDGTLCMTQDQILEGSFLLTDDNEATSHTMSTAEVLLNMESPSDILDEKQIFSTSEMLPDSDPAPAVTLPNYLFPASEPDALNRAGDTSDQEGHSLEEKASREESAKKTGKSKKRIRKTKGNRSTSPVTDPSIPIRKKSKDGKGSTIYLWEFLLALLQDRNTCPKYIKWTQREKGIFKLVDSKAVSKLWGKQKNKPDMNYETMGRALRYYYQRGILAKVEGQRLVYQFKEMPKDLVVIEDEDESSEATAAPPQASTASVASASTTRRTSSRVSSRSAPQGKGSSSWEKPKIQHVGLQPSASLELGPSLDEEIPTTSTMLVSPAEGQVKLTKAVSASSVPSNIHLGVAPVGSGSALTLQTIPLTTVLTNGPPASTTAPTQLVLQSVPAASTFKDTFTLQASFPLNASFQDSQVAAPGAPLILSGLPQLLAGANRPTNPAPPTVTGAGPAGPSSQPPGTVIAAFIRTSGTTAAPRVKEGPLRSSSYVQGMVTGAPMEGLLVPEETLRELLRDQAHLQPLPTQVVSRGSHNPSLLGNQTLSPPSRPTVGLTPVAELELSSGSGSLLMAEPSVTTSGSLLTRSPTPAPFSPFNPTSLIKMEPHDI
Sequence of ETV6 (P41212 whole entry): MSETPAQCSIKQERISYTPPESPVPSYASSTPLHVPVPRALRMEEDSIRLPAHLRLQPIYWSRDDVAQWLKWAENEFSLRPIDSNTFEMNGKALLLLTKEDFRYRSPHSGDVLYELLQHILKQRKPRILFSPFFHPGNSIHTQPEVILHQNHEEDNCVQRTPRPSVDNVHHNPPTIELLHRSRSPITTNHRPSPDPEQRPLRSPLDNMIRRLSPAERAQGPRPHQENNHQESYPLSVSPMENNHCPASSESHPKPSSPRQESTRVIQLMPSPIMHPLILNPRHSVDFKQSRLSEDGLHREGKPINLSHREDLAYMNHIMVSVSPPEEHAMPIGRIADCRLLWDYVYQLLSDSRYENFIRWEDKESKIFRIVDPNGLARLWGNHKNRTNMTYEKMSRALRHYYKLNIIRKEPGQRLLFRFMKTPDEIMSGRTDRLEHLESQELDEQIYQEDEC
Sequence of ETV1 (P50549 whole entry): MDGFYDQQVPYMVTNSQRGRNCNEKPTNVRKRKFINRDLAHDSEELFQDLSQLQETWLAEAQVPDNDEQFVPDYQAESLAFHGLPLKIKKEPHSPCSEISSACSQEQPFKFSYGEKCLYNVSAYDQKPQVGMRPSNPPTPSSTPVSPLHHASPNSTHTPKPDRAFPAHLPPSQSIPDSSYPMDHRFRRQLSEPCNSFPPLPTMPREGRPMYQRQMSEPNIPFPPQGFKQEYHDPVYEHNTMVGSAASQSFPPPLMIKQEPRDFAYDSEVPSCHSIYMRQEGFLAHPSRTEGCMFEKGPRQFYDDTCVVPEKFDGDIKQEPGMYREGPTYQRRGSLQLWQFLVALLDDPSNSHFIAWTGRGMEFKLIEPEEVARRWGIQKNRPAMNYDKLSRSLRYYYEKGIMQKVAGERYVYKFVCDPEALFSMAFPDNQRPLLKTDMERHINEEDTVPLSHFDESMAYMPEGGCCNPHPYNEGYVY

As for CTAATA, the binding signal in the assay with FEV was 1.16 fold enrichment (6-mer frequency, TF over GST control); in the assay with ETV5, 1.21 fold enrichment (6-mer frequency, TF over GST control); with HSF1, 1.55 fold enrichment (6-mer frequency, TF over GST control); with SPIC it was 1.29 fold enrichment (6-mer frequency, TF over GST control); with ELF4, 1.18 fold enrichment (6-mer frequency, TF over GST control); with ELK4 it was 1.1 fold enrichment (6-mer frequency, TF over GST control). The binding signal is 1.24 fold enrichment (6-mer frequency, TF over GST control) with ETV2; 1.16 fold enrichment (6-mer frequency, TF over GST control) with ELF3; 2.09 fold enrichment (6-mer frequency, TF over GST control) with CRX; 1.22 fold enrichment (6-mer frequency, TF over GST control) with ETV1; 1.27 fold enrichment (6-mer frequency, TF over GST control) in the assay with ERF; 1.2 fold enrichment (6-mer frequency, TF over GST control) with ETV3L. For the same sequence, the binding signal is 1.18 fold enrichment (6-mer frequency, TF over GST control) with ETS2; 1.25 fold enrichment (6-mer frequency, TF over GST control) with SPDEF; 1.24 fold enrichment (6-mer frequency, TF over GST control) in the assay with ETV7; 1.08 fold enrichment (6-mer frequency, TF over GST control) with ELF5; 1.06 fold enrichment (6-mer frequency, TF over GST control) with ETV3; 1.13 fold enrichment (6-mer frequency, TF over GST control) in the assay with ETV6.
